Data from PubChem BioAssay (NCI).
Compounds without any hit were thinned out: in the full panel of roughly 83,000, 20% have a hit.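 Treatment: one concentration, 48 hours, 96-well format. Scoring: percent growth, with anything below 10 considered active.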 Calls of active or inactive are those of the source.

Legend:
Assay in all cases: NCI-60 one-dose screen, 48 h (100 = growth as untreated, 0 = no growth, -100 = all killed)
Details in all cases: 10 µM unless noted
SK-MEL-2 melanoma = system: SK-MEL-2 melanoma
EKVX NSCLC = system: EKVX NSCLC
SN12C renal = system: SN12C renal
UO-31 renal = system: UO-31 renal
TK-10 renal = system: TK-10 renal
ACHN renal = system: ACHN renal
CAKI-1 renal = system: CAKI-1 renal
A498 renal = system: A498 renal
CCRF-CEM leukemia = system: CCRF-CEM leukemia

Measured: growth

COc1cccc(-c2nn(-c3ccccc3)cc2-c2ccnc(NCCCNC(=O)c3cccc(C(F)(F)F)c3)c2)c1
inactive: SK-MEL-2 melanoma 33.4% | EKVX NSCLC 48.9% | SN12C renal 45.5% | UO-31 renal 10.9% | TK-10 renal 26.9% | ACHN renal 31.7% | CAKI-1 renal 51.4% | A498 renal 43.6%

CN(C)c1ccc(-c2ccc3[nH]c(=O)nc(-c4ccccc4)c3c2)cn1
inactive: SK-MEL-2 melanoma 22.8% | EKVX NSCLC 58.5% | SN12C renal 50.7% | UO-31 renal 53% | TK-10 renal 82.8% | ACHN renal 47.9% | CAKI-1 renal 49.6% | A498 renal 52.3%

O=C(NCCNc1cc(-c2cn(-c3ccccc3)nc2-c2cccc(O)c2)ccn1)Nc1ccccc1
inactive: SK-MEL-2 melanoma 86.4% | EKVX NSCLC 71.4% | SN12C renal 77.4% | UO-31 renal 58.6% | TK-10 renal 124% | ACHN renal 88.5% | CAKI-1 renal 80.1% | A498 renal 80.8%

C=C1C(=O)O[C@H]2[C@H]1CC/C(COC(=O)C(=O)c1cn(C)c3ccc(OC)cc13)=C\CC[C@@]1(C)O[C@@H]21
active: SK-MEL-2 melanoma -47.2% | EKVX NSCLC -17.4% | SN12C renal -51% | UO-31 renal -91.9% | TK-10 renal -61.4% | ACHN renal -57.8% | CAKI-1 renal -43.6% | A498 renal -99.5%

O=C(N=c1oc2ccccc2cc1-c1cc2ccccc2[nH]1)c1ccc(Cl)cc1
active: ACHN renal 6.82%
inactive: SK-MEL-2 melanoma 101% | EKVX NSCLC 38.9% | SN12C renal 80.3% | UO-31 renal 54.5% | TK-10 renal 53.1% | CAKI-1 renal 56.2% | A498 renal 69.6%

COc1ccc2nc(NNC(=O)c3cnccn3)c3cccn3c2c1
active: EKVX NSCLC 2.79% | SN12C renal 8.52% | UO-31 renal -17% | ACHN renal -22.8% | CAKI-1 renal 4.46% | A498 renal -11.5%
inactive: SK-MEL-2 melanoma 46.1% | TK-10 renal 30.7%

COC(=O)[C@]12CC[C@@H](C)[C@H](C)[C@@H]1C1=CC[C@@H]3[C@@]4(C)C(C=O)=C[C@@](C)(COC(C)=O)[C@@H]4C(=O)C[C@@]3(C)[C@]1(C)CC2
inactive: SK-MEL-2 melanoma 43% | EKVX NSCLC 36.1% | SN12C renal 43.6% | UO-31 renal 34.1% | TK-10 renal 36.8% | ACHN renal 23.5% | CAKI-1 renal 44.6% | A498 renal 60.5% | CCRF-CEM leukemia 43.9%

CN(C)CCNc1nc2ccccc2c2c1c1c(n2Cc2ccccc2)-c2ccccc2C1=O
active: SK-MEL-2 melanoma -74.6% | EKVX NSCLC -87.8% | SN12C renal -89.1% | UO-31 renal -77.8% | TK-10 renal -80% | ACHN renal -98.4% | CAKI-1 renal -80.1% | A498 renal -96.4% | CCRF-CEM leukemia -60.6%

Cc1cc(NCc2cc(Nc3ccnc4cc(Cl)ccc34)ccc2F)nc(N2CCN(c3ccccc3)CC2)n1
inactive: SK-MEL-2 melanoma 84.5% | EKVX NSCLC 64.8% | SN12C renal 49.9% | UO-31 renal 36.1% | TK-10 renal 88.7% | ACHN renal 69.2% | CAKI-1 renal 72.3% | A498 renal 14.1%
active: CCRF-CEM leukemia -7.8%

COc1ccc(-c2cc(-c3cc(OC)ccc3OC)nc(SCC(=O)c3ccccc3)c2C#N)cc1
inactive: SK-MEL-2 melanoma 89.6% | EKVX NSCLC 100% | SN12C renal 93.7% | UO-31 renal 81.9% | TK-10 renal 114% | ACHN renal 91.6% | CAKI-1 renal 95.3% | A498 renal 93.9% | CCRF-CEM leukemia 111%

Cc1cc(C)c(-c2c(C)cc(C)cc2CBr)c(CBr)c1
inactive: SK-MEL-2 melanoma 94.5% | EKVX NSCLC 102% | SN12C renal 80.3% | UO-31 renal 75.9% | TK-10 renal 103% | ACHN renal 75% | CAKI-1 renal 87.6% | A498 renal 73.1% | CCRF-CEM leukemia 42%

COc1cccc(C(=O)NCCNc2cc(-c3cn(-c4ccccc4)nc3-c3cccc(OC)c3)ccn2)c1
inactive: SK-MEL-2 melanoma 57.2% | EKVX NSCLC 69% | SN12C renal 74.4% | UO-31 renal 39.9% | TK-10 renal 80.4% | ACHN renal 69.8% | CAKI-1 renal 69.2% | A498 renal 59% | CCRF-CEM leukemia 25.6%

Cc1cc(NCCCCNc2ccnc3cc(Cl)ccc23)nc(Nc2ccc(C(=O)N3CCCCC3)cc2)n1
inactive: EKVX NSCLC 41.1% | SN12C renal 29.6% | UO-31 renal 33.5% | CAKI-1 renal 79.5% | A498 renal 53.4%
active: SK-MEL-2 melanoma -63.1% | TK-10 renal -49.2% | ACHN renal -4.47% | CCRF-CEM leukemia -20%

CCCCCCCCCCCCCCCCCCOc1ccccc1CC(=O)OCCC[N+](C)(C)C
inactive: SK-MEL-2 melanoma 87.7% | EKVX NSCLC 79% | SN12C renal 36% | UO-31 renal 90.1% | TK-10 renal 50.1% | ACHN renal 67.5% | CAKI-1 renal 43.6% | A498 renal 98.5% | CCRF-CEM leukemia 25.7%

CCCCn1c(=O)c2c(nc(NCCc3ccc(O)c(O)c3)n2CCC)n(CCCC)c1=O
inactive: SK-MEL-2 melanoma 72.7% | EKVX NSCLC 79.5% | SN12C renal 86.6% | UO-31 renal 56.7% | TK-10 renal 85.8% | ACHN renal 81% | CAKI-1 renal 100% | A498 renal 86.9% | CCRF-CEM leukemia 36.6%

COc1cccc(-c2nn(-c3ccccc3)cc2-c2ccnc(NCCNC(=O)c3ccccc3)c2)c1
inactive: SK-MEL-2 melanoma 84.7% | EKVX NSCLC 66.6% | SN12C renal 71.4% | UO-31 renal 49.7% | TK-10 renal 90.1% | ACHN renal 74.1% | CAKI-1 renal 68% | A498 renal 46.6% | CCRF-CEM leukemia 48.7%

C#CCOc1nc(C)cc(C)c1C#N
inactive: SK-MEL-2 melanoma 111% | EKVX NSCLC 97.1% | SN12C renal 104% | UO-31 renal 86.5% | TK-10 renal 95.9% | ACHN renal 99.7% | CAKI-1 renal 90.6% | A498 renal 87.7% | CCRF-CEM leukemia 109%

Cc1cc(NCCCCNc2ccnc3cc(Cl)ccc23)nc(Nc2ccc(C(=O)N3CCCC3)cc2)n1
inactive: SK-MEL-2 melanoma 91.2% | EKVX NSCLC 79% | SN12C renal 70.4% | UO-31 renal 75.4% | TK-10 renal 115% | ACHN renal 60.7% | CAKI-1 renal 97.1% | A498 renal 62.6%
active: CCRF-CEM leukemia 2.01%

COc1cc(/C=N/n2c(CN3CCOCC3)nc3ccccc3c2=O)cc(OC)c1OC
inactive: SK-MEL-2 melanoma 113% | EKVX NSCLC 107% | SN12C renal 101% | UO-31 renal 87.7% | TK-10 renal 103% | ACHN renal 103% | CAKI-1 renal 100% | A498 renal 81.8% | CCRF-CEM leukemia 104%

COC(=O)[C@]12CC[C@@H](C)[C@H](C)[C@@H]1C1=CC[C@@H]3[C@@]4(C)C(C=O)=C[C@@](C)(COS(C)(=O)=O)[C@@H]4C(=O)C[C@@]3(C)[C@]1(C)CC2
inactive: SK-MEL-2 melanoma 66.9% | EKVX NSCLC 53.2% | SN12C renal 36.2% | UO-31 renal 34.2% | TK-10 renal 54.2% | ACHN renal 17.8% | CAKI-1 renal 53.3% | A498 renal 98.2% | CCRF-CEM leukemia 30.9%

COc1ccc(NC(=O)CSc2nnc(-c3cc(-c4ccc(S(N)(=O)=O)cc4)nc4ccccc34)n2-c2ccccc2)cc1
inactive: SK-MEL-2 melanoma 93% | EKVX NSCLC 78.5% | SN12C renal 81.6% | UO-31 renal 74.5% | TK-10 renal 103% | ACHN renal 81.6% | CAKI-1 renal 61.2% | A498 renal 54.3% | CCRF-CEM leukemia 73.2%

CS(=O)c1cccc(-c2ccc3nc(N)n(-c4ccc(C(F)(F)F)cc4)c(=O)c3c2)c1 (stereo not given)
inactive: SK-MEL-2 melanoma 98.2% | EKVX NSCLC 108% | SN12C renal 96.3% | UO-31 renal 75.8% | TK-10 renal 94.7% | ACHN renal 105% | CAKI-1 renal 96.3% | A498 renal 107% | CCRF-CEM leukemia 99.7%

CC(C)(C)C(CCc1ccc(Cl)cc1)N1CCN(C2CCCCC2)CC1 (stereo not given)
inactive: SK-MEL-2 melanoma 72.9% | EKVX NSCLC 70.1% | SN12C renal 45.7% | UO-31 renal 32.6% | TK-10 renal 96.2% | ACHN renal 51.3% | CAKI-1 renal 35.8% | A498 renal 78% | CCRF-CEM leukemia 25.9%

O=[N+]([O-])c1ccc(Sc2cccc[n+]2[O-])c2nonc12
inactive: SK-MEL-2 melanoma 92.9% | EKVX NSCLC 98.2% | SN12C renal 93.6% | UO-31 renal 49.1% | TK-10 renal 133% | ACHN renal 95.4% | CAKI-1 renal 102% | A498 renal 113%
active: CCRF-CEM leukemia -18.8%

COc1ccc(NC(=O)CSc2nnc(-c3cc(-c4ccccc4)nc4ccccc34)n2-c2ccccc2)cc1
inactive: SK-MEL-2 melanoma 102% | EKVX NSCLC 78.1% | SN12C renal 88.9% | UO-31 renal 67% | TK-10 renal 117% | ACHN renal 94.6% | CAKI-1 renal 80% | A498 renal 74.3% | CCRF-CEM leukemia 86.9%

COC(=O)[C@]12CC[C@@H](C)[C@H](C)[C@@H]1C1=CC[C@@H]3[C@@]4(C)C(C=O)=C[C@@](C)(COS(C)(=O)=O)C4[C@H](O)C[C@@]3(C)[C@]1(C)CC2 (stereo not given in full)
active: SK-MEL-2 melanoma -60.7% | EKVX NSCLC -22.4% | SN12C renal -40.8% | UO-31 renal -96.6% | TK-10 renal -73.5% | ACHN renal -93.2% | CAKI-1 renal -15.6% | A498 renal -38.5% | CCRF-CEM leukemia -33.8%

CN1CCN(CCCOc2ccc3nc(Nc4ccc(F)c(F)c4)ccc3c2)CC1
inactive: SK-MEL-2 melanoma 54.4% | EKVX NSCLC 61.7% | SN12C renal 68% | UO-31 renal 47.4% | TK-10 renal 41.7% | ACHN renal 44.3% | CAKI-1 renal 73.3% | A498 renal 33.4% | CCRF-CEM leukemia 17.2%

COc1ccc(N2CCN(c3nc(-c4cc(OC)c(OC)c(OC)c4)nc4ccccc34)CC2)cc1
inactive: SK-MEL-2 melanoma 93.6% | EKVX NSCLC 85% | SN12C renal 90.1% | UO-31 renal 69.9% | TK-10 renal 113% | ACHN renal 90.6% | CAKI-1 renal 84.1% | A498 renal 79.5% | CCRF-CEM leukemia 91.3%

CNC(=O)c1cc(Oc2ccc3nc(Nc4ccc(Cl)c(C(F)(F)F)c4)ccc3c2)ccn1
inactive: SK-MEL-2 melanoma 75.9% | EKVX NSCLC 62.6% | SN12C renal 71.1% | UO-31 renal 57.8% | TK-10 renal 54.5% | ACHN renal 49.4% | CAKI-1 renal 92.7% | A498 renal 61.8% | CCRF-CEM leukemia 42.2%
